Reference: article PMC4336329 (PLoS ONE, 2015)
The campaign covered roughly 310,000 compounds. About 14,000 (4.5%) showed an effect of 50% or more. The effect is printed as a negative number. This excerpt belongs to a sample that is enriched for strong results.
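Note: peak tail current of the secondary pulse compared with the same well before compound.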

The molecules below were run against human ether-à-go-go-related gene (hERG) potassium channel (human, UniProt Q12809) (assay: primary screen, population patch clamp on CHO cells stably expressing hERG; higher = less effect of the substance).
Sequence of human ether-à-go-go-related gene (hERG) potassium channel (Q12809 whole entry, looked up): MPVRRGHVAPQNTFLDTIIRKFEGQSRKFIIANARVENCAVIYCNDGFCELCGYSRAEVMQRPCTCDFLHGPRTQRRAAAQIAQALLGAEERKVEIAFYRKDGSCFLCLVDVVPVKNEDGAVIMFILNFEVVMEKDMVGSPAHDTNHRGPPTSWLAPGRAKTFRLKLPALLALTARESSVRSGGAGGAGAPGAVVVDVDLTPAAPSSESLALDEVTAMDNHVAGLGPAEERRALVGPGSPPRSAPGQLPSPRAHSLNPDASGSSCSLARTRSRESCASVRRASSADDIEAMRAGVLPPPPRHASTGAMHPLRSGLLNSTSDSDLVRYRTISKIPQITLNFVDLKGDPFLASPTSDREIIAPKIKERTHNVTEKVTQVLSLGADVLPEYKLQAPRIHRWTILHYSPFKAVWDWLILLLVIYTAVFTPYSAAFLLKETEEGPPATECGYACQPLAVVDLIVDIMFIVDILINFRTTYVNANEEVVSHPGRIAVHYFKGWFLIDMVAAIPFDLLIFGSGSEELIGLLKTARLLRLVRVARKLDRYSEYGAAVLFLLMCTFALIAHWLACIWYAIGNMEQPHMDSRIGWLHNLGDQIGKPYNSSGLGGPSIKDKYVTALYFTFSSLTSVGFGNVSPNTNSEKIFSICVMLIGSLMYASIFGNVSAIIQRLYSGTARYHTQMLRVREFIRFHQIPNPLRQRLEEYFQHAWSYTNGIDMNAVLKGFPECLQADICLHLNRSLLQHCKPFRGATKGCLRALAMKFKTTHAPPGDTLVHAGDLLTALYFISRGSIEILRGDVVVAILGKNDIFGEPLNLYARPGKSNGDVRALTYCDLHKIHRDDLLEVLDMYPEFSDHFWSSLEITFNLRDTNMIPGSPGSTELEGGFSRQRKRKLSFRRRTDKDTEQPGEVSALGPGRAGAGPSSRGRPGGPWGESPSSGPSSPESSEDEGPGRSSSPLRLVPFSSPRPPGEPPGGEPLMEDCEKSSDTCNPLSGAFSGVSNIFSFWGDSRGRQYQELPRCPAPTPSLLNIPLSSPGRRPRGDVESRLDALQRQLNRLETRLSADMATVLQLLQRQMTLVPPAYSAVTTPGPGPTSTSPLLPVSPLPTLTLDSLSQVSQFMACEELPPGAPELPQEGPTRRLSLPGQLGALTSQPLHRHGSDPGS
`COc1cc(C)ccc1OCCOCCOc1cccc2ccc(C)nc12.O=C(O)C(=O)O` was tested, and the “hERG current change (%, negative = inhibition) at 10uM” value was -29.3%. `Cc1cccc(OCC(O)CNC(=O)c2ccccc2C(=O)O)c1` (stereo not shown) was tested, and the “hERG current change (%, negative = inhibition) at 10uM” value was -21.2%. In the case of `O=C(C1=C[C@@H](C2CCCCC2)C[C@@H](OCc2ccc(CO)cc2)O1)N1CCN(Cc2ccccc2)CC1`, the “hERG current change (%, negative = inhibition) at 10uM” value is reported as -25.4%. In the case of `O=C(Nc1ccc(C(=O)NCCCN2CCN(c3ccc(F)cc3)CC2)cc1)C1=CSCCO1`, the “hERG current change (%, negative = inhibition) at 10uM” value is reported as -54%. With `CCn1c(=O)n(CCc2ccccc2)c(=O)c2c3c(sc21)CCCC3` the “hERG current change (%, negative = inhibition) at 10uM” value was 1.05%. For `C=CCn1c(SCC(=O)NCCO)nc2sc(C)c(C)c2c1=O`, the “hERG current change (%, negative = inhibition) at 10uM” value was 11.6%. In the case of `COc1ccc(OC)c(S(=O)(=O)Nc2cc3c(cc2N2CCCC2)n(C)c(=O)c(=O)n3C)c1`, the “hERG current change (%, negative = inhibition) at 10uM” value is reported as -50.7%. `CCOC(=O)c1c(C)[nH]c(C)c1C(=O)CSc1ncccn1` was tested, and the “hERG current change (%, negative = inhibition) at 10uM” value was -2.23%. For `COc1ccc(CSc2nc(N3CCOCC3)c3c(c2C#N)CC(C)(C)OC3)cc1`, the “hERG current change (%, negative = inhibition) at 10uM” value was -14.5%. In the case of `C=CCNC(=O)/C(C#N)=C/c1c(C)nn(-c2ccccc2)c1Cl`, the “hERG current change (%, negative = inhibition) at 10uM” value is reported as -20%. With `CN1C(=O)C(=Cc2ccc(-c3cccc(Cl)c3)o2)C(=O)N(C)C1=O` the “hERG current change (%, negative = inhibition) at 10uM” value was 10.2%. For `Cc1ccc(/C=N/Nc2cc(C)nc(N3CCOCC3)n2)cc1`, the “hERG current change (%, negative = inhibition) at 10uM” value was 17.5%. For `OC1(c2cccs2)CN(c2ccc(Br)cc2)C2=[N+]1CCCS2.[Br-]` (stereo not shown), the “hERG current change (%, negative = inhibition) at 10uM” value was -72.1%. In the case of `O=C(O)CCc1ccc(-c2ccc(F)cc2)n1NC(=O)c1ccco1`, the “hERG current change (%, negative = inhibition) at 10uM” value is reported as 8.01%. For `COc1ccc(C(c2nnnn2Cc2cccs2)N2CCN(c3ccccc3F)CC2)cc1` (stereo not shown), the “hERG current change (%, negative = inhibition) at 10uM” value was 4.04%. In the case of `CCOC(=O)C1(CCc2ccccc2)CCN(CC(O)CO)CC1` (stereo not shown), the “hERG current change (%, negative = inhibition) at 10uM” value is reported as -40.3%. `CCc1ccc2c(CN3CCN(Cc4ccccc4)CC3)cc(=O)oc2c1` was tested, and the “hERG current change (%, negative = inhibition) at 10uM” value was -79.7%. `COc1ccccc1C(=O)NC(C)c1ccc(-n2ccnc2)cc1` (stereo not shown) was tested, and the “hERG current change (%, negative = inhibition) at 10uM” value was -52.6%. With `COc1ccc(S(=O)(=O)N2CCCCCC2)cc1C(=O)NCc1cccs1` the “hERG current change (%, negative = inhibition) at 10uM” value was -68.3%. `CCOC(=O)c1sc2nc(CSc3ccccc3)[nH]c(=O)c2c1C` was tested, and the “hERG current change (%, negative = inhibition) at 10uM” value was 3.8%. In the case of `CC(C)(C)OC(=O)CNC(=O)c1nc[nH]c1C(=O)N1CC[NH2+]CC1.[Cl-]`, the “hERG current change (%, negative = inhibition) at 10uM” value is reported as 4.07%. For `CCN(CC)CCN(C(=O)c1ccc2ccccc2c1)c1nc2ccc(F)cc2s1.Cl`, the “hERG current change (%, negative = inhibition) at 10uM” value was -12.7%. With `Cc1cccc(-c2nc3ccccc3c(=O)n2NC(=O)c2ccc([N+](=O)[O-])c(C)c2)c1` the “hERG current change (%, negative = inhibition) at 10uM” value was 14.5%. With `Cc1cccc(NC(=O)c2c(C)nc3ccccn23)c1` the “hERG current change (%, negative = inhibition) at 10uM” value was -0.935%. With `CSCC[C@H](NC(=O)OCc1ccccc1)C(=O)O` the “hERG current change (%, negative = inhibition) at 10uM” value was -2.24%. For `COc1cc(Nc2ccccn2)cc(C(=O)Nc2cccc(C(F)(F)F)c2)c1`, the “hERG current change (%, negative = inhibition) at 10uM” value was -2.6%. `COc1ccc(CCNC(=O)c2c(O)c3ccccc3n(C)c2=O)cc1` was tested, and the “hERG current change (%, negative = inhibition) at 10uM” value was -12.1%. With `Cl.Clc1ccccc1C(c1nnnn1Cc1ccco1)N1CCN(Cc2ccco2)CC1` (stereo not shown) the “hERG current change (%, negative = inhibition) at 10uM” value was -27.6%. In the case of `C[C@H]1CN(C2CCCCC2)C(=O)[C@@H]1CC(=O)NCc1ccccc1`, the “hERG current change (%, negative = inhibition) at 10uM” value is reported as -6.72%. For `Cc1cc(-c2ccco2)n(CC(=O)NCc2ccco2)n1`, the “hERG current change (%, negative = inhibition) at 10uM” value was 8.48%. `O=C(COC(=O)C1CCC(=O)N1)Nc1ccc(Br)cc1` (stereo not shown) was tested, and the “hERG current change (%, negative = inhibition) at 10uM” value was 12%. With `Cc1c(NC(=O)c2ccccc2)c(=O)n(-c2ccccc2)n1C` the “hERG current change (%, negative = inhibition) at 10uM” value was -3.48%. For `Cc1ccc2c(c1)C(c1ccccc1)N(C(=O)c1c(F)cccc1Cl)CC(=O)N2` (stereo not shown), the “hERG current change (%, negative = inhibition) at 10uM” value was -22.3%. `Cl.O=C1C2CCCN2C(=O)N1CCCN1CCN(c2cccc(Br)c2)CC1` (stereo not shown) was tested, and the “hERG current change (%, negative = inhibition) at 10uM” value was -9.07%. In the case of `Cc1ccc(-n2c3nc(=O)[nH]c(=O)c-3cc3cc([N+](=O)[O-])ccc32)cc1C`, the “hERG current change (%, negative = inhibition) at 10uM” value is reported as -26.9%. In the case of `Cc1cccc(CC(=O)Nc2c3c(nn2-c2cccc(Cl)c2)CS(=O)C3)c1` (stereo not shown), the “hERG current change (%, negative = inhibition) at 10uM” value is reported as 6.32%. In the case of `N=c1c(S(=O)(=O)c2ccc(Cl)cc2)cc2c(=O)n3ccccc3nc2n1CCN1CCOCC1`, the “hERG current change (%, negative = inhibition) at 10uM” value is reported as -46.4%. `COc1cccc(C(=O)N2CCC(n3nccc3NC(=O)CCOc3ccccc3)CC2)c1` was tested, and the “hERG current change (%, negative = inhibition) at 10uM” value was -0.0371%. For `O=C(c1cc(COc2cccc(C(F)(F)F)c2)on1)N1CCC(c2ccncc2)CC1`, the “hERG current change (%, negative = inhibition) at 10uM” value was -78.8%. With `CC(C)(C)c1csc(CS(=O)(=O)c2ccccn2)n1` the “hERG current change (%, negative = inhibition) at 10uM” value was -6.8%. `O=C(CSc1nc(N2CCOCC2)nc(N2CCOCC2)n1)Nc1ccccc1F` was tested, and the “hERG current change (%, negative = inhibition) at 10uM” value was 19.2%. For `Cc1ccc(NC(=O)COC(=O)CCc2c[nH]c(=O)[nH]2)cc1`, the “hERG current change (%, negative = inhibition) at 10uM” value was 1.45%. In the case of `O=C(C1=C[C@H](c2csc3ccccc23)C[C@H](OCc2ccc(CO)cc2)O1)N1CCCCCCC1`, the “hERG current change (%, negative = inhibition) at 10uM” value is reported as -15.1%.
